{"source": "PubChem BioAssay (NCATS)", "note": "Results filed as inconclusive are left out. Calls of active or inactive are those of the source. Calls follow the shape of the dose curve; as a rule, active = well fitted inhibition curve with a large enough effect; inconclusive = small, poorly fitted or top-dose-only effect; inactive = no such curve, though single readings can be large or run the other way. % is scaled to controls: 0 for no effect and ±100 for the full control effect; potency is read from the fitted curve at half-maximal effect.", "data": [{"target": "Rap guanine nucleotide exchange factor 4 (Homo sapiens) (UniProt Q8WZA2)", "sequence (Q8WZA2 whole entry, looked up)": "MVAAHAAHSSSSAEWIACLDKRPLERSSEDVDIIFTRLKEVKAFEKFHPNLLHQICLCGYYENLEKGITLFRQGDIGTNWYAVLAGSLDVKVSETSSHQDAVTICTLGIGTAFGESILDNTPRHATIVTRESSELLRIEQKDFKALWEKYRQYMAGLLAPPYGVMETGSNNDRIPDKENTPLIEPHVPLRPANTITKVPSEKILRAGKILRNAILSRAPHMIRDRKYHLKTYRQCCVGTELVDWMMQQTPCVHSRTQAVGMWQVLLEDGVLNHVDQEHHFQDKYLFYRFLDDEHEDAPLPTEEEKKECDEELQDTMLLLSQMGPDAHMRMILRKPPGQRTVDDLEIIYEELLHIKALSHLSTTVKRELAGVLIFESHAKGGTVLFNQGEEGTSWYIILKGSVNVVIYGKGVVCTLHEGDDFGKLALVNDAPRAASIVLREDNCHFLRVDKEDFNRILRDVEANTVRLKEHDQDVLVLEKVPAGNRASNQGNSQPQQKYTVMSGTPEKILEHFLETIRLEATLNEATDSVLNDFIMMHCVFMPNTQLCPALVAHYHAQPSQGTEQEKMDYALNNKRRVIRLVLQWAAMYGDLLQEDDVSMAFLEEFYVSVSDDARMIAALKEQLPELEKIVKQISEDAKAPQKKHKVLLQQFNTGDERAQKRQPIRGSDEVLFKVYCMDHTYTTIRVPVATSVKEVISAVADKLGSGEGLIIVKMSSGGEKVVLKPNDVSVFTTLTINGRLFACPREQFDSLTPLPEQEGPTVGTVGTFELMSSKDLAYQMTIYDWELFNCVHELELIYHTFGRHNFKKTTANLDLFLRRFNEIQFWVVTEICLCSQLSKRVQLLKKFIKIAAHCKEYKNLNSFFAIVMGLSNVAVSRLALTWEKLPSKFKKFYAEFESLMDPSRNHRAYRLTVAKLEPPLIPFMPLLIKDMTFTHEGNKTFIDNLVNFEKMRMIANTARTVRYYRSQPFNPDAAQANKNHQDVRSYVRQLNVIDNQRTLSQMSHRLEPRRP", "test": "Confirmatory qHTS for antagonist of cAMP-regulated guanine nucleotide exchange factor 4 (EPAC2) (AID 1645885); also: nearly all actives have a fitted effect of over 25% in size", "conditions": "EPAC2 Rap1B-BODIPY-GDP exchange fluorescence, biochemical; series mostly up to 12.7 µM; activity change, negative = inhibition: at the top concentration", "values": [{"molecule": "CCO[C@H]1OC(C(=O)NCc2ccccc2)=C[C@@H](c2ccc(C(F)(F)F)cc2)[C@@H]1CCCO", "activity change, negative = inhibition": "189% [at 114 µM] (inactive)"}, {"molecule": "Cc1ccc(NS(=O)(=O)c2ccc(C(=O)N3CC(C)CC(C)C3)cc2)cc1", "note": "(stereo not given)", "activity change, negative = inhibition": "-39.1% [at 114 µM] (inactive)"}, {"molecule": "COc1cc(/C=C(\\C#N)C(=O)Nc2ccccc2C(=O)O)cc(Cl)c1OC", "outcome": "inactive"}, {"molecule": "CC(C)(C)c1ccc(C(=O)N2CCCC(c3nc4c(nnn4Cc4cccc(F)c4)c(=O)[nH]3)C2)cc1", "note": "(stereo not given)", "outcome": "inactive [at 12.7 µM]"}, {"molecule": "COc1cc2nc(N3CCNCC3)nc(N)c2cc1OC", "Potency": "67.5 µM (active)"}, {"molecule": "CCC(NC(=O)c1ccccc1NC(=O)c1ccco1)C(=O)NNC(=O)c1ccc(OC)cc1", "note": "(stereo not given)", "activity change, negative = inhibition": "-9.96% (inactive)"}, {"molecule": "NC(CSC(c1ccccc1)(c1ccccc1)c1cccc2ccccc12)C(=O)O", "note": "(stereo not given)", "activity change, negative = inhibition": "-3.15% (inactive)"}, {"molecule": "C[C@H]1CN([C@@H](C)CO)S(=O)(=O)c2ccc(Br)cc2O[C@@H]1CN(C)Cc1ccccc1", "Potency": "23.9 µM (active)"}, {"molecule": "Cc1cc(C)c(OCC(=O)N(Cc2ccco2)Cc2ccco2)c(C)c1", "activity change, negative = inhibition": "-9.19% (inactive)"}, {"molecule": "O=C(Nc1ccccc1N1CCCCC1)c1cnccn1", "activity change, negative = inhibition": "-29.6% (inactive)"}, {"molecule": "CCOc1ccccc1CNC(=O)Cn1nc(C)c2c(C)n(-c3ccc(C)cc3)nc2c1=O", "activity change, negative = inhibition": "-1.61% (inactive)"}, {"molecule": "CCCCOC(=O)C1=C(C)Nc2nnnn2C1c1ccccc1Cl", "note": "(stereo not given)", "activity change, negative = inhibition": "7.26% [at 114 µM] (inactive)"}, {"molecule": "CCc1ccc2c(c1)NC(=O)C2(C)Cc1ccc(C(F)(F)F)o1", "note": "(stereo not given)", "activity change, negative = inhibition": "66.2% [at 114 µM] (inactive)"}, {"molecule": "COC(=O)CC1(c2ccc(OC)cc2)C(=O)c2ccccc2C1=O", "activity change, negative = inhibition": "52.2% [at 114 µM] (inactive)"}, {"molecule": "COc1ccc(N2C(=O)CSC23C(=O)N(Cc2cccc(C(F)(F)F)c2)c2ccccc23)cc1", "note": "(stereo not given)", "outcome": "inactive [at 12.7 µM]"}, {"molecule": "CCC(C)(C)c1ccc(OCC(=O)N(C)C)c(C(C)(C)CC)c1", "Potency": "67.5 µM (active)"}, {"molecule": "Cc1ccc(N=Cc2cc3c(cc2[N+](=O)[O-])OCO3)cc1[N+](=O)[O-]", "activity change, negative = inhibition": "-5.89% (inactive)"}, {"molecule": "CCCCn1c(CNC(=O)C23CC4CC(CC(C4)C2)C3)nnc1SCC(=O)Nc1nnc(C)s1", "activity change, negative = inhibition": "-4.72% (inactive)"}, {"molecule": "CCCC[C@@H]1C[C@H]1[C@@H](NC(=O)c1ccco1)c1ccc(Cl)cc1", "activity change, negative = inhibition": "-23.4% [at 114 µM] (inactive)"}, {"molecule": "Cc1ccc(C)c(S(=O)(=O)N2CCN(C(=O)/C=C/c3ccco3)CC2)c1", "activity change, negative = inhibition": "-22.6% [at 114 µM] (inactive)"}, {"molecule": "CC1=CCC[C@@H]2[C@@](C)(CC/C(C)=C/C(=O)O)[C@H](C)CC[C@@]12C", "activity change, negative = inhibition": "-9.39% (inactive)"}, {"molecule": "Cc1cccc(NC(=O)c2ccc(-n3cncn3)c([N+](=O)[O-])c2)c1", "activity change, negative = inhibition": "-7.75% (inactive)"}, {"molecule": "CC1Sc2ccc(C#N)cc2N(Cc2cccc(C(F)(F)F)c2)C1=O", "note": "(stereo not given)", "activity change, negative = inhibition": "79.1% [at 114 µM] (inactive)"}, {"molecule": "C=CCn1c(SCC(=O)Nc2cc(Cl)ccc2C(=O)O)nc2sc(C)c(C)c2c1=O", "activity change, negative = inhibition": "-1.95% (inactive)"}, {"molecule": "COc1ccc(N2C(=O)Cc3cc(OC)c(OC)cc3C2c2ccc(F)cc2)cc1", "note": "(stereo not given)", "activity change, negative = inhibition": "13.9% (inactive)"}]}]}
